This is an account of results in PubChem BioAssay.

Each structure is given as a SMILES string. Where “and” joins values, the source holds several entries; their conditions need not be identical. Identical values can stand only once. Records with an inconclusive call do not appear. Where a structure was tested more than once in an assay, its records may differ in their call. Calls of active or inactive are those of the source. Unless noted, how the calls were made is not given here.

For experiment [1], the target named is ATP-dependent translocase ABCB1 (Homo sapiens) (UniProt P08183). Description: MDR1 (ABCB1) efflux transporter inhibition, cell-based (AID 377; in the data active means fluorescence slope change above about 50%). The note with it: MDR1-expressing cells, fluorescent substrate accumulation slope; stronger effect = higher value; concentration not given here.
Experiment [2] can be described thus: Cy5 fluorescence interference with SSB-bound oligo, artefact control for HCV NS3 helicase inhibitor project, biochemical, NIH Clinical Collection, E. coli SSB (AID 743268).
For experiment [3], the system named is Hepatitis C virus NS3 helicase. Description: HCV NS3 helicase inhibitors, primary screen, biochemical, fluorescence polarization, NIH Clinical Collection (AID 743270). The note with it: NS3 helicase binding to Cy5-dT15 DNA, stronger effect = higher value, concentration not given here. Background: In fluorescence polarisation assays a small probe gives low polarisation when free and higher when bound to something large.

Experiment [4] has as its target Single-stranded DNA-binding protein (Escherichia coli (strain K12)) (UniProt P0AGE0). Description: E. coli SSB displacement from DNA, counter-screen for HCV NS3 helicase inhibitor project, biochemical, fluorescence polarization, NIH Clinical Collection (AID 743271; in the data active means inhibition above about 28%). The conditions noted are these: stronger effect = higher value, concentration not given here. For orientation: Counterscreens check selectivity or assay interference.

Experiment [5] can be described thus: fluorescence interference in NS3h assay format, artefact control for HCV NS3 helicase inhibitor project, biochemical, NIH Clinical Collection (AID 743272).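 Further: HCV NS3 helicase with a Cy5 labelled single stranded DNA probe.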 The note with it: fluorescence interference counterscreen, stronger effect = lower value.
Experiment [6] in a line: kinase inhibitors against Plasmodium liver-stage infection, cell-based, known kinase inhibitor set, luminescence, hepatoma host viability (AID 624392).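 Further: infected cells incubated roughly two days before readout.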 The note with it: Plasmodium liver stage in hepatoma cells, luciferase luminescence, concentration not given here; liver cell % of control: measured here: host liver cell viability; parasite % of control: stronger effect = lower value.

The target in experiment [7] is Mitogen-activated protein kinase 7 (Homo sapiens) (UniProt Q13164). Briefly: ERK5 transactivation activators in reporter cells, primary screen, cell-based, HTS (AID 1508626;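 active means luciferase signal above three times the same-plate solvent-only control wells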;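 further: luciferase driven by Gal4-ERK5 fusion binding five Gal4 sites before minimal TATA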). The note with it: HeLa Gal4-ERK5 transactivation, 18 h, at 5 µM, stronger effect = higher value.
For experiment [8], the target named is NAD(+) hydrolase SARM1 (Homo sapiens) (UniProt Q6SZW1). Description: SARM1 TIR NADase inhibitors, cell lysate, NAD-Glo luminescence (AID 1508614;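 active means compound whose remaining NAD level is above about 45 nM, limit read from the data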). The note with it: SAM-TIR HEK293T lysate NADase, at 1 µM, stronger effect = higher value.
Sequence of NAD(+) hydrolase SARM1 (Homo sapiens) (Q6SZW1 whole entry, looked up): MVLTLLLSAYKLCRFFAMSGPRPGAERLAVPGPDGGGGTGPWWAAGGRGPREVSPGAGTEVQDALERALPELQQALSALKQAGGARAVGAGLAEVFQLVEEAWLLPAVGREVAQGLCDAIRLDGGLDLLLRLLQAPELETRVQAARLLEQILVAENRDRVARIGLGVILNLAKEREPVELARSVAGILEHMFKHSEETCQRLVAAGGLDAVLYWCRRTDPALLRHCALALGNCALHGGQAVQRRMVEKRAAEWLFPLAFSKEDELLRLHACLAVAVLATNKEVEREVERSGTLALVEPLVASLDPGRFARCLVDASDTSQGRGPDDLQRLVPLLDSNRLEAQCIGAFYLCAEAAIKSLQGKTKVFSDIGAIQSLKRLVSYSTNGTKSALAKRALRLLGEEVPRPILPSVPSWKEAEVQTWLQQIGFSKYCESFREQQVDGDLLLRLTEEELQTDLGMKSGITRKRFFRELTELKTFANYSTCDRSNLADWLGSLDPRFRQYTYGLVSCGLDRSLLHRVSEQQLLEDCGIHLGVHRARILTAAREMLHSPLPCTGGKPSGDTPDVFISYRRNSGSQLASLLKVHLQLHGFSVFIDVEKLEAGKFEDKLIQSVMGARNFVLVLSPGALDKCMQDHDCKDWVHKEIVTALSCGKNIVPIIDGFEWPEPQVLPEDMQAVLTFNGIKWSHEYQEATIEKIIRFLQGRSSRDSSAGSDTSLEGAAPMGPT

Sequence of ATP-dependent translocase ABCB1 (Homo sapiens) (P08183 whole entry, looked up): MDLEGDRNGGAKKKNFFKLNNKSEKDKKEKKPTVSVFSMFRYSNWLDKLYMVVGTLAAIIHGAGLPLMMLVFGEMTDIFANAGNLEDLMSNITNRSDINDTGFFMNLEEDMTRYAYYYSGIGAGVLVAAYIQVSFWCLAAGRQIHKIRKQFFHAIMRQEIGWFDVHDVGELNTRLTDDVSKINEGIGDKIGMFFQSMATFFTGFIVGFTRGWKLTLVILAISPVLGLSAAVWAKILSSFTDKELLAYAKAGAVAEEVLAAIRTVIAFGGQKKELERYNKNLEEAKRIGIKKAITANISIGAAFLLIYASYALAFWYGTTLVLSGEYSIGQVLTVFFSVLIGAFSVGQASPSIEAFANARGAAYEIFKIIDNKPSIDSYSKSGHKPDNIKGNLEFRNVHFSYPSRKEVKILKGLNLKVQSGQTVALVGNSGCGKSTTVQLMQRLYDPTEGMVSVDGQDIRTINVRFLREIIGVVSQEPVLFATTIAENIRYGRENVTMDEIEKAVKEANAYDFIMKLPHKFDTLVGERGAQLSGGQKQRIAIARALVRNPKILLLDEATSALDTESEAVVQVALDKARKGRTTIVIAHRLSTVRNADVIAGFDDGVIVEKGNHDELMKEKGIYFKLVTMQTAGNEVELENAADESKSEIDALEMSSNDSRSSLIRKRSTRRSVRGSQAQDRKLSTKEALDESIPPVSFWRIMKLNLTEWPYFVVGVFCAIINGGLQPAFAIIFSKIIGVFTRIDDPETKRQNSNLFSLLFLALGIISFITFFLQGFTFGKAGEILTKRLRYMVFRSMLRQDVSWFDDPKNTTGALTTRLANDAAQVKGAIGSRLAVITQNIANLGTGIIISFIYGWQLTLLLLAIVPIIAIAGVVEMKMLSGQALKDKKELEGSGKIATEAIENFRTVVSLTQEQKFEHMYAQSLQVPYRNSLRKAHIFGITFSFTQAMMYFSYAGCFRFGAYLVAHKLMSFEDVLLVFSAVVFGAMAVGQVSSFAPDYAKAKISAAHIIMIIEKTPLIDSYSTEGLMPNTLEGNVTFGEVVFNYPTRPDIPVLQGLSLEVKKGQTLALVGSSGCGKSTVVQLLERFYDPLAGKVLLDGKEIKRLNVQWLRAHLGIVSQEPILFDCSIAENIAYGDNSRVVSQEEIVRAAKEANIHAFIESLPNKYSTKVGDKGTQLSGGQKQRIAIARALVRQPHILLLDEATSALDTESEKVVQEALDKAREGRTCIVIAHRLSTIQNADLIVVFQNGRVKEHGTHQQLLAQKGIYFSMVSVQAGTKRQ
Sequence of Mitogen-activated protein kinase 7 (Homo sapiens) (Q13164 whole entry, looked up, the tested form may be a part): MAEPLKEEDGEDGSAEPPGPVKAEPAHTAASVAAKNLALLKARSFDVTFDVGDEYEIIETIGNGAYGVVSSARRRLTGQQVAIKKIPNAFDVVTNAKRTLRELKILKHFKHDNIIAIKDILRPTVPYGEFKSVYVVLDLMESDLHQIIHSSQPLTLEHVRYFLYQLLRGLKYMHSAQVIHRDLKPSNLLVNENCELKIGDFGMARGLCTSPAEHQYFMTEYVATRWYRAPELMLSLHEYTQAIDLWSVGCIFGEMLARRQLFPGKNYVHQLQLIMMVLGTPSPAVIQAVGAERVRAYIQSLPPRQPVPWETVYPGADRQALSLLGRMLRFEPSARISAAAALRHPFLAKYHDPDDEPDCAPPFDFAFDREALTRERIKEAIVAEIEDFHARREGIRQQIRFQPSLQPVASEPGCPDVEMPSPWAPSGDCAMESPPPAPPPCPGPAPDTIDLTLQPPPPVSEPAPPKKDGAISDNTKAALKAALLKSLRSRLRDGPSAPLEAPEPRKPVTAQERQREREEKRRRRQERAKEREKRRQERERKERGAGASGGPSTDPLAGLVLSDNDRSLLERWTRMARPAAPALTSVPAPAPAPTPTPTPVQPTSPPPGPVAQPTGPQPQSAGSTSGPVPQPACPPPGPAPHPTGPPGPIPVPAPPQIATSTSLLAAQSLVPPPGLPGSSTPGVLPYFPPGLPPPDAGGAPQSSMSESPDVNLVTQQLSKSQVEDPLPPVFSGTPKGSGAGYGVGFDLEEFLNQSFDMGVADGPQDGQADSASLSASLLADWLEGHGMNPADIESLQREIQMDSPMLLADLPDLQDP

Regarding `CN1[C@@H](C[C@H](O)c2ccccc2)CCC[C@H]1CC(=O)c1ccccc1`, in experiment [1], the fluorescence slope change was 26.3% (inactive). Same read-out and setting: in the case of `O=C1OC(CN2CCOCC2)CN1N=Cc1ccc([N+](=O)[O-])o1` (stereo not given) it was 11.7% (inactive); in that of `c1ccc(CNc2ncnc3nc[nH]c23)cc1`, 11.7% (inactive). Still for that read-out and setting: in the case of `O=C1OC(C(O)CO)C(O)=C1O` (stereo not given) it was 10.1% (inactive); in that of `Nc1nc(=S)c2ncn([C@@H]3O[C@H](CO)[C@@H](O)[C@H]3O)c2[nH]1`, 59.6% (active); in that of `CNc1ncnc2c1ncn2[C@@H]1O[C@H](CO)[C@@H](O)[C@H]1O`, 64.6% (active). The same measure, in the same setting: in the case of `CCCCC[C@H](O)/C=C/[C@@H]1[C@@H](C/C=C\CCCC(=O)O)[C@@H](O)C[C@H]1O` (tested in a mixture with another compound) it was 101% (active); in that of `CNCCC=C1c2ccccc2C=Cc2ccccc21`, 58% (active). A word on the inhibition: it is how much of the control response was suppressed. Regarding `COc1ccc2cc([C@@H](C)C(=O)O)ccc2c1`, the fluorescence ratio in experiment [2] and in experiment [5] was 0.94 (inactive) throughout. For the same compound, the figures for the inhibition in experiment [3] and in experiment [4] were 0.66% (inactive) and 8.27% (inactive), respectively.

`O=C1NC(=O)C(=Cc2ccc(-c3ccc(F)cc3O)o2)S1`: in experiment [6], the liver cell % of control is 115% and 104% and 93.4%; the parasite % of control is 1.06% (inactive) and 3.29% (inactive) and 2.91% (inactive).

As for `CC1CCN(C(=O)CC#N)CC1N(C)c1ncnc2[nH]ccc12` (stereo not given), in experiment [6], the liver cell % of control was 104% and 99.8%; the parasite % of control is 80.9% (inactive) and 77.3% (inactive) and 45.5% (inactive). Take `C[C@]1(OC(=O)/C=C/c2ccccc2)C[C@@H](O)[C@]2(O)C=CO[C@@H](O[C@@H]3O[C@H](CO)[C@@H](O)[C@H](O)[C@H]3O)[C@@H]21`: the luciferase signal in experiment [7] was 28 AU (inactive). Regarding `CON=C1C[C@]2(C[C@@H]3C[C@@H](C/C=C(\C)C[C@@H](C)/C=C/C=C4\CO[C@@H]5[C@H](O)C(C)=C[C@@H](C(=O)O3)[C@]45O)O2)O[C@H](/C(C)=C/C(C)C)[C@H]1C`, in experiment [8], the remaining NAD is 10 nM (inactive). As for `CCN(CC)CCNC(=O)c1c(C)[nH]c(C=C2C(=O)Nc3ccc(F)cc32)c1C`, in experiment [6], the liver cell % of control is 117% and 132% and 81.2%; the parasite % of control was 0.0958% (inactive) and 0.227% (active) and 376% (inactive).
